In the library only some 2.9% were active in any assay of this set; here they are far more common.
RAM network inh = blocks the yeast RAM network; AID 868; inhibition, % at 50 µM; S. cerevisiae dse1pr::URA3 reporter, 5-FOA growth OD615, 2 d; analog-sensitive cbk1-as2 kinase mutant strain; 190,000 compounds, 1.8% hits;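 active means inhibition above a set limit, 3 SD over mean compound inhibition, cut at about 8.4% in these data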;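 further: inhibition rescues growth on 5-FOA so higher OD means more RAM inhibition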
EP2 modulator = EP2 receptor (human) modulation; P43116; EP2-expressing cells, cAMP HTRF FRET, PGE2 co-stimulation; induction, % at 25 µM; 260,000 compounds, 0.83% hits; AID 940;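 active means compounds whose cAMP rise, as percent of the full-agonist control response, exceeds 60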;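 further: rat C6 glioma line stably carrying human EP2 under a CMV promoter; the protocol text gives 20 µM as final concentration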
SKN-1 block = C. elegans SKN-1 inhibition; AID 624304; inhibition, % at 21.8 µM; C. elegans VP596 Pgst-4::GFP/RFP ratio, acrylamide-induced, 24 h; 360,000 compounds, 0.49% hits;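 active means interference check ratio from 0.5 to 1.5 plus GFP to RFP signal ratio inhibition reaching or exceeding a fixed threshold, cut at about 30% in these data, passing the limit was not always enough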
Rev-erbA mod = Rev-erb alpha (human) modulation; Rev-erbα–FITC-DNA binding, fluorescence polarization, 90 min; activity, % at 10 µM; 370,000 compounds, 0.79% hits; AID 1259318;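 active means activity above about 14%, limit read from the data; passing the limit was not always enough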
Target sequence (P20393 whole entry, looked up): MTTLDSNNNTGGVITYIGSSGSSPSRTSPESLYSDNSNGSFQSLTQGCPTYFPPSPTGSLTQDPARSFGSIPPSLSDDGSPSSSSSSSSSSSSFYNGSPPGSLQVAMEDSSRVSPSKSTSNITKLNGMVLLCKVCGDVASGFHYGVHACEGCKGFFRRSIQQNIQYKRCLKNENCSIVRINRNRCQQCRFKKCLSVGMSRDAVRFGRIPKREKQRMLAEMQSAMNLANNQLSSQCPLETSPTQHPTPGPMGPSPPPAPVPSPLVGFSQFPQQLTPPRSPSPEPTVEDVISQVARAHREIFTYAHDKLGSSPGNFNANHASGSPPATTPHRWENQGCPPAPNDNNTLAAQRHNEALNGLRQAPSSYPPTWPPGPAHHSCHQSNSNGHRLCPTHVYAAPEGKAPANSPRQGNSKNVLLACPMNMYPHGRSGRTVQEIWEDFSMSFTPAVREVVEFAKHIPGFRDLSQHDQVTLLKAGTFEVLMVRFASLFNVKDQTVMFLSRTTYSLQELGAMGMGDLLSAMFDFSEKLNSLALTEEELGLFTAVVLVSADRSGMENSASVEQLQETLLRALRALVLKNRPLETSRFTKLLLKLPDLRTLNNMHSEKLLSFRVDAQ
PG9 Ab binder = binds the HIV-1 gp120 antibody PG9 | inhibition, % at 6.7 µM | AID 624416 | 360,000 compounds, 0.43% hits | TR-FRET gp120-PG9 antibody binding; in the data active means inhibition above about 8.5%
PGE2 EP2 inh = EP2 receptor (human) inhibition | 260,000 compounds, 0.52% hits | C6 glioma cells expressing human EP2, cAMP TR-FRET; cells stimulated with saturating PGE2 | P43116 | inhibition, % at 25 µM | AID 1422;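 active means percent inhibition above 40 after rounding to a whole number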;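 further: rat C6 glioma host cells with rolipram phosphodiesterase inhibitor present; the protocol text gives 20 µM as final concentration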
Of the large screens only hits and unclear results are named; the others gave an inactive call; ! = a repeat was not active.

NC(Cc1cc(O)c(O)cc1O)C(=O)O (stereo not drawn)	none (no result: RAM network inh, SKN-1 block, Rev-erbA mod, PG9 Ab binder)
OC(CN1CC=C(c2ccc(F)cc2)CC1)c1ccc2c(c1)OCCO2 (stereo not drawn)	none (no result: RAM network inh, SKN-1 block, Rev-erbA mod, PG9 Ab binder)
Cc1ccc2[nH]c(C)c(CC(=O)N(C)CCN(C)C)c2c1	none (no result: RAM network inh, SKN-1 block, Rev-erbA mod, PG9 Ab binder)
Oc1ccccc1/C=N/NP(=S)(c1ccccc1)c1ccccc1	RAM network inh 8.6
CCN(CC)c1ccc(/C=C2\C(=O)NC(=O)N(CC3CCCO3)C2=O)cc1 (stereo not drawn)	SKN-1 block 41.9
CN1CCC2(CC1)C(C#N)=C(N)NC(S)=C2C#N	none
COc1ccccc1Cn1c(SCC(=O)C(C)(C)C)nc2cc(C(=O)N3CCC4(CC3)OCCO4)ccc2c1=O	RAM network inh 11.2 (no result: SKN-1 block, Rev-erbA mod, PG9 Ab binder)
Fc1ccc(C2=CCN(C(c3ccc(Cl)cc3)c3nnnn3Cc3ccccc3)CC2)cc1 (stereo not drawn)	none
CCC1(Oc2ccccc2)C(=O)NC(=O)NC1=O	none (no result: RAM network inh, EP2 modulator, PGE2 EP2 inh)
CCC1(C)OC(c2ccccc2)=C/C(=C/C=C2C(=O)NC(=O)NC2=O)O1 (stereo not drawn)	SKN-1 block 47.8
CCCCN1C(=O)NC(=O)C2(Cc3cc(C)ccc3N(C)C2)C1=O (stereo not drawn)	SKN-1 block 41.0
COc1cccc(CN2CCN(C(=O)Cc3ccc(F)cc3)[C@@H](C)C2)c1	none (no result: RAM network inh, SKN-1 block, Rev-erbA mod, PG9 Ab binder, PGE2 EP2 inh)
O=C(CN1C(=O)CN=C(c2ccccc2)c2c1sc1c2CCCC1)N1CCOCC1	none (no result: RAM network inh, SKN-1 block, Rev-erbA mod, PG9 Ab binder)
O=C(N/N=C/c1c(O)n(CCc2ccc(F)cc2)c(=O)[nH]c1=O)c1ccncc1	RAM network inh 8.6
C[C@](N)(CCP(=O)(O)O)C(=O)O	SKN-1 block 48.6 (no result: RAM network inh, EP2 modulator, PGE2 EP2 inh)
Cc1ccc(C2=CCN(CC(=O)Nc3ncc(C)s3)CC2)o1	none (no result: RAM network inh, SKN-1 block, Rev-erbA mod, PG9 Ab binder)
CCN1CCN(C(=O)COc2ccc(Cl)cc2Cl)CC1	none (no result: RAM network inh, SKN-1 block, Rev-erbA mod, PG9 Ab binder)
Oc1ccc(/C=N/NP(=S)(c2ccccc2)c2ccccc2)c(O)c1O	none
COc1ccc(C(=O)O[C@@H]2CC[C@@]3(C)[C@@H]4CC[C@@H]5[C@@]6(O)C[C@@H](O)[C@@]7(O)[C@@H](CN8C[C@H](C)CC[C@H]8[C@]7(C)O)[C@]6(O)C[C@@]53O[C@@]42O)cc1OC	PGE2 EP2 inh 45.5 (no result: RAM network inh, SKN-1 block, Rev-erbA mod, PG9 Ab binder)
C/C=C(/C)C(=O)O[C@H]1CC[C@@]2(C)[C@@H]3CC[C@H]4[C@]5(O)C[C@H](O)[C@@]6(O)[C@@H](CN7C[C@@H](C)CC[C@H]7[C@@]6(C)O)[C@]5(O)C[C@@]42O[C@]13O	none (no result: RAM network inh, SKN-1 block, Rev-erbA mod, PG9 Ab binder)
COc1cc(CN2C(=O)NC(=O)C3(Cc4cc(C)ccc4N(C)C3)C2=O)cc(OC)c1 (stereo not drawn)	none
O=C(CN1CCOCC1)c1cccc2ccccc12	SKN-1 block 38.1
Cc1nc(-c2ccccc2)c(CC(=O)N(CCN(C)C)C2CCN(C)CC2)s1	none (no result: RAM network inh, SKN-1 block, Rev-erbA mod, PG9 Ab binder)
Cc1ccc(OP(=O)(Oc2ccc(C)cc2)N2C=Cc3ccccc3[C@H]2C#N)cc1	PGE2 EP2 inh 42.5 (no result: RAM network inh, SKN-1 block, Rev-erbA mod, PG9 Ab binder)
Cc1ccc(NC(=[OH+])c2cc3ccccc3cc2O)c(C)c1.Cc1ccc(NC(=[OH+])c2cc3ccccc3cc2O)c(C)c1.[Ni]	PGE2 EP2 inh 43.2 (no result: RAM network inh, SKN-1 block, Rev-erbA mod, PG9 Ab binder)
COc1cccc(CN2CCN(C(=O)Cc3cc(OC)ccc3OC)[C@@H](C)C2)c1	none (no result: RAM network inh, SKN-1 block, Rev-erbA mod, PG9 Ab binder, PGE2 EP2 inh)
CCOc1ccc(-n2c(/C=C/c3ccc([N+](=O)[O-])o3)nc3ccccc3c2=O)cc1	none (no result: RAM network inh, SKN-1 block, Rev-erbA mod, PG9 Ab binder)
Cc1ccc(C2(c3ccc(C)c(O)c3C)CCN(C)CC2)c(C)c1O	PGE2 EP2 inh 112.4 (no result: RAM network inh, SKN-1 block, Rev-erbA mod, PG9 Ab binder)
O=C1NC(=O)N(Cc2ccc(F)cc2)C(=O)/C1=C\c1ccc(N2CCCC2)cc1	SKN-1 block 38.9 (no result: RAM network inh)
O=C1NC(=O)C2(Cc3ccccc3N3CCCC32)C(=O)N1c1ccc(Cl)cc1 (stereo not drawn)	none (no result: SKN-1 block)
C#CCOc1ccc(CN2C3CCC2CC(O)(c2nccn2C)C3)cc1 (stereo not drawn)	none (no result: RAM network inh, SKN-1 block, Rev-erbA mod, PG9 Ab binder)
Cc1ccc(N2C(=O)NC(=O)C3(Cc4ccccc4N4CCCC43)C2=O)cc1 (stereo not drawn)	SKN-1 block 58.7
Fc1ccc(Cn2nnnc2C(c2ccc(Cl)cc2)N2CC=C(c3ccc(F)cc3)CC2)cc1 (stereo not drawn)	RAM network inh 10.2
O=C(N/N=C/c1c(O)n(Cc2ccccc2)c(=O)[nH]c1=O)c1ccccc1O	SKN-1 block 36.7
Cc1ccc(C2=CCN(CC(=O)Nc3ccc(N(C)C)cc3)CC2)o1	none (no result: RAM network inh, SKN-1 block, Rev-erbA mod, PG9 Ab binder, PGE2 EP2 inh)
NCCc1cc(O)c(O)cc1O	PG9 Ab binder 11.1! (no result: RAM network inh)
